# Experimental data as given in ChEMBL document CHEMBL3988442, “University of Dundee, Small-Polar-MMV Screening Library” (2021).
# The campaign covered roughly 48,000 compounds. About 13,000 (27%) showed an effect of 50% or more. The list shows a part of the results.
# Tested on: Wolbachia pipientis
# Test: Anti-Wolbachia Cell-Based Screen
# Assay type: functional
# Parameters: scale not given: in the data most compounds retested in dose-response had high values
# Settings: 5 µM
row,SMILES,Percent Effect [%]
1,Cn1ccc(C(=O)NC2CCC23CCN(Cc2cccnc2)CC3)c1.O=C(O)C(F)(F)F.O=C(O)C(F)(F)F (stereo not given),0.1855
2,O=C(NCCc1ccccn1)[C@@H]1CC[C@@H]2[C@@H](CCN2Cc2ccoc2)O1.O=C(O)C(F)(F)F.O=C(O)C(F)(F)F,100.1
3,CCS(=O)(=O)N1Cc2nnn(C)c2C(COCCN(C)C)C1.O=C(O)C(F)(F)F (stereo not given),7.645
4,Cc1nn(C)c(C)c1CC(C)NC(=O)NCc1ccn(C(C)C)n1 (stereo not given),14.28
5,CCOCCCC(=O)N(C)C(c1cccc(F)c1)c1ccccn1 (stereo not given),89.97
6,Cn1cc(CN2CCCN(C(=O)c3ccc4c(c3)COC4)CC2)cn1,-5.776
7,Cl.Cl.Cl.c1cncc(CNc2ccc3nc(C4CCNCC4)nn3c2)c1,-18.54
8,CCc1nc(CC(=O)N2CCC(C(=O)N3CCCC3)CC2)cs1,-3.887
9,CN(C)C(=O)N1CCN(Cc2ccccc2)[C@@H]2CS(=O)(=O)C[C@@H]21,-15.23
10,O=C1CC(c2ncc(-c3ccc4c(c3)OCCO4)[nH]2)CN1C1CC1 (stereo not given),-4.884
11,Cc1ccccc1-c1noc(C2CC(C(C)C)=NO2)n1 (stereo not given),10.38
12,CN(Cc1cccc(OC(F)(F)F)c1)C(=O)c1ccncc1F,3.384
13,Cc1nc(NCCSc2cnn[nH]2)c2cccnc2n1,2.11
14,CSCc1noc(CN2CC3(CCCC3)CC2=O)n1,-12.65
15,Cc1noc(C)c1-c1cccc(CC2CCN(C(=O)c3cscn3)C2)n1 (stereo not given),131.4
16,CC(C)N1CCOCC2(CCCN(C(=O)c3cn(C)cn3)C2)C1.O=C(O)C(F)(F)F (stereo not given),-9.46
17,CNc1cc(C)nc(N2CCC3(CC2)[C@H](O)C[C@@H]3O)n1,-5.411
18,Cn1cc(C2CC(=O)NC23CCN(C(=O)Cc2ccccn2)CC3)cn1.O=C(O)C(F)(F)F (stereo not given),105.4
19,COCCNc1c(-c2ccc(C)cc2)c(=O)c1=O,115.7
20,CN1CCN(C(=O)c2nc3c(o2)CN(C(=O)c2cccnc2)C3)CC1.O=C(O)C(F)(F)F.O=C(O)C(F)(F)F,7.797
21,CCCc1nc(CN2CCN(CC(O)c3ccccc3)CC2)no1 (stereo not given),-2.88
22,CS(=O)(=O)CCCN1CCOC2(CCc3ccccc32)C1 (stereo not given),-1.468
23,Fc1cccc(CN2CCN(Cc3cscn3)CC2)c1,-6.647
24,Cl.OC[C@H]1CC[C@]2(CC1)CN(Cc1ccsc1)Cc1ccccc1O2,114.5
25,Cc1nnc2n1CCN(C(=O)c1cn(-c3ccccc3)nn1)C2,102.5

row,SMILES,Percent Effect [%]
1,Cn1cnnc1C1CCCN(C(=O)NCCn2ccnc2)C1 (stereo not given),89.71
2,C[C@H](O)CNc1cc(-c2cn[nH]c2)ncn1,139.4
3,CCc1nnsc1C(=O)NCCC1CCCN(C(C)C)C1 (stereo not given),8.592
4,CCc1noc(C)c1C(=O)N1C[C@H](NS(C)(=O)=O)[C@@H](C2CC2)C1,7.684
5,CCc1ocnc1C(=O)Nc1ccc2ccn(CCN(C)C)c2c1,-13.13
6,CCOCC1CN(S(=O)(=O)N(C)C)Cc2cnn(C)c21.O=C(O)C(F)(F)F (stereo not given),-5.434
7,COCC1CCN(CCCc2cn[nH]c2)CC1,0.277
8,Cc1nc2c(c(NCCc3nc4c(s3)CCCC4)n1)CCNCC2,7.698
9,CC1CCC(NCCCN2CCOCC2)CC1 (stereo not given),-18.43
10,CC(C)(NS(C)(=O)=O)c1nc(-c2cccc(Cl)c2)no1,115.9
11,O=C1CC(c2ccccc2)C2(CCN(C(=O)c3cnccn3)CC2)N1 (stereo not given),-7.237
12,N#Cc1cccc(CN2C[C@@H](F)[C@@H](OCc3nc4cnccc4[nH]3)C2)c1,-8.923
13,CN(C(=O)c1cccnc1)C1CCCN(CCc2ccccc2)C1 (stereo not given),-6.072
14,CC(C)N(C)Cc1nnc2n1CCN(S(=O)(=O)C1CC1)CC2.O=C(O)C(F)(F)F,-7.825
15,O=C(O)C(F)(F)F.O=C([C@@H]1CC[C@@H]2[C@@H](CCN2CCOCc2ccccc2)O1)N1CCCC1,-30.56
16,c1ncn(CC2CN(CCCOc3ccc4c(c3)OCO4)CCO2)n1 (stereo not given),97.52
17,CCOc1ccccc1CNC(=O)N1CCC(n2cncn2)CC1,121.4
18,Cc1cnc(N2CCc3c(CN(C)Cc4ccco4)cncc3C2)nc1,78.05
19,O=C(Nc1ccc(-n2ccnc2)c(F)c1)C1CCN(C(=O)C2CC2)CC1,-14.41
20,N#Cc1ccccc1CN1CCc2sccc2C1,-11.84
21,CCN(Cc1ccncc1)C1CCCN(C/C=C/c2ccc(F)cc2)C1 (stereo not given),3.422
22,CC[C@H]1CN(C(=O)c2cccnc2)CC[C@H]1CC(=O)NCCOC,-6.846
23,O=C1N(CCCc2ccccc2)CCCC12CCN(C(CO)CO)C2 (stereo not given),4.777
24,Cc1cnn(CC2CCCN2Cc2coc(-c3ccccc3)n2)c1 (stereo not given),17.84
25,N#Cc1cccnc1N1CCCN(CC(=O)N2CCNC(=O)C2)CC1,-3.438
